The values below come from PubChem BioAssay (NCI).

About 83,000 compounds went through this panel and 20% of them were active in at least one assay; those are over-represented in the sample as a whole.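 Method: cells in 96-well plates; compound added at one concentration; 48 h incubation; percent growth measured; values under 10 scored active.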 The source made the active and inactive calls.

The assay deals with MDA-MB-468 breast. Put plainly: NCI-60 one-dose screen, 48 h (100 = growth as untreated, 0 = no growth, -100 = all killed). To be noted: 10 µM unless noted.
As to `Cc1cc2c(-c3nc4ccccn4c3NC34CC5CC(CC(C5)C3)C4)c(O)c(O)cc2c(O)c1-c1c(C)cc2c(-c3nc4ccccn4c3NC34CC5CC(CC(C5)C3)C4)c(O)c(O)cc2c1O`, the growth is -10.7% (active).
On to `O=C(O)CCC(=O)OC(C1CO1)C(OC(=O)CCC(=O)O)C1CO1` (configuration not stated), for which the growth is 99% (inactive).
As for `COc1ccc(/C=C2\Oc3cc(C)c(Cl)cc3C2=O)cc1OC`, the growth was 110% (inactive).
Turning to `COc1ccc(CSc2nc3cc(OC)c(OC)cc3c(=O)n2-c2ccc(Cl)cc2)cc1`, the growth was 103% (inactive).
For `Cc1ccc(-c2csc(N)n2)cc1`, the growth is 104% (inactive).
In the case of `COc1ccc(-c2nnc(SCC(=O)Nc3ccc(C(=O)/C=C/c4cc(OC)c(OC)c(OC)c4)cc3)n2-c2ccccc2)cc1OC`, the growth was -14.2% [100 µM] (active).
Turning to `CCC(OC(=O)CC(C)C)c1ccccc1` (configuration not stated), the growth was 99.3% (inactive).
Take `CC/C(=C(/c1ccc(OCCN(C)C)cc1)c1ccc(OC(=O)CCCCC(=O)c2c(C)[nH]c(/C=C3\N=C(c4ccc[nH]4)C=C3OC)c2C)cc1)c1ccccc1`: the growth is 47.5% (inactive).
`O=c1cc(Cl)nc2ccccn12`: the growth is 107% (inactive).
For `Cc1nn(-c2ccc(Cl)cc2)c2nc3c(nc12)C(=O)C(=O)c1ccccc1-3`, the growth is 65.3% (inactive).
Turning to `COC1=CC(c2ccc[nH]2)=N/C1=C\c1[nH]c(C)c(CCCn2cc(CCCCCCCCC[C@@H]3Cc4cc(O)ccc4C4CC[C@]5(C)[C@@H](O)CC[C@H]5C43)nn2)c1C` (some centres not stated), the growth was 30.1% (inactive).
In the case of `COc1cc(/C=C2\CCC/C(=C\c3cc(CN4CCCCC4)c(O)c(OC)c3)C2=O)cc(CN2CCCCC2)c1O`, the growth is 80.4% (inactive).
